Compounds with a hit are over-represented: about 0.5% of the library has one in this group of screens.
TCR activator: activators of T cell receptors; primary human leukocytes, anti-CD3, IL-2 HTRF, 48 h; Potency, µM (titrated, usually from 9.22 µM), inactives show at the highest dose activation of IL-2 secretion, actives largely listed as activators; 330,000 tested, under 10 active; AID 504894; also: % of control where 0% means no effect
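Primary human leukocytes incubated 48 hr with anti-CD3 beads plus compound, without co-stimulation. Secreted IL-2 measured by HTRF (europium cryptate/d2 anti-IL-2 pair, 320 nm excitation, 665 nm emission).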
TSHR antag: human thyrotropin receptor antagonism. P16473. TSHR-expressing cells, TSH-stimulated cAMP HTRF, 2 h; stronger effect = lower value. activity change, negative = inhibition, % at 11.5 µM. hit rate 0.2% among 330,000. AID 504810;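 active = activity change below a set negative limit, meaning inhibition stronger than a set level, cut at about -70% in these data; inconclusive = activity change between two set negative limits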; also: % is scaled to controls: 0 for no effect and ±100 for the full control effect
Target sequence (P16473 whole entry, looked up): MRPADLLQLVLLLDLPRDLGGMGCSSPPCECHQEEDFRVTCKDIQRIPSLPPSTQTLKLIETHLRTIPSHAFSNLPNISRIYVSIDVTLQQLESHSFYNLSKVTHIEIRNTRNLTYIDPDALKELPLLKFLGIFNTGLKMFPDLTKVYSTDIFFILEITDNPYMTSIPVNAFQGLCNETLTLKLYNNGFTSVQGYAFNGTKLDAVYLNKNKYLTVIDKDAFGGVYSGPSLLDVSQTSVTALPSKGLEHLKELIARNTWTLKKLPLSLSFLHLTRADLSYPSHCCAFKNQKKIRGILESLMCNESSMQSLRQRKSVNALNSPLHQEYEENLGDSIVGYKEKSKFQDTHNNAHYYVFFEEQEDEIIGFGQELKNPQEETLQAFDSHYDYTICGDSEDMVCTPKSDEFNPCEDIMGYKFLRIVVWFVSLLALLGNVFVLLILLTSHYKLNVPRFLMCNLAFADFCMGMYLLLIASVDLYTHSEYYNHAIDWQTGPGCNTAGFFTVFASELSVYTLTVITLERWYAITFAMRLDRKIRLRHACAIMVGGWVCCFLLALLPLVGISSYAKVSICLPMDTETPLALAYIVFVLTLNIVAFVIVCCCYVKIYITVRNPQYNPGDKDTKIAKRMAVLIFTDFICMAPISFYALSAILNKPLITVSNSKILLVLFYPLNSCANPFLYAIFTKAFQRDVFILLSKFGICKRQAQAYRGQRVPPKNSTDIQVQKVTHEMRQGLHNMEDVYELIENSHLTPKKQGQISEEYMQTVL
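Antagonism was scored as loss of TSH-driven cAMP in TSHR cells, stimulated with 4nM TSH (EC80) for 2 hours at 37 deg C and detected by homogeneous HTRF competition immunoassay.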
B2AR arrestin: recruits beta-arrestin to the human beta2-adrenergic receptor. P07550. beta-arrestin recruitment to beta2AR, cell-based reporter. Potency, µM (doses to about 46.1 µM), for inactives: at the top dose activation, usual class: activators. hit rate 0.02% among 330,000;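 also: potency is read from the fitted curve at half-maximal effect; 0% = DMSO controls and full agonism = EC100 isoproterenol or metaproterenol; nearly all actives have a fitted effect of over 65% in size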
CCT modulator: changes cytosolic chaperonin activity | activity change, % (no concentration beside the values), hits read low | AID 651819 | hit rate 0.3% among 360,000 | purified chaperonin ATPase assay, HTRF ADP detection, 30 min; in the data active = activity change below about -30%; also: % is scaled to controls: 0 for no effect and ±100 for the full control effect
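ATPase activity: ADP formed was measured by HTRF Transcreener (665/615 nm ratio) after 30 min at 37 deg C with 10 uM ATP. Compounds screened at one 76 uM concentration against 40 or 20 nM TRiC in Tris pH 7.4/KCl/MgCl2/DTT buffer.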
MmCpn inh: blocks the Methanococcus maripaludis chaperonin Mm-Cpn. hit rate 0.031% among 330,000. Potency, µM (series often up to 76.9 µM), without a hit: at the highest dose activity, negative = inhibition, actives largely listed as inhibitors. purified Mm-Cpn ATPase, ADP Transcreener TR-FRET; also: potency is read from the fitted curve at half-maximal effect; % is scaled to controls: 0 for no effect and ±100 for the full control effect; nearly all actives have a fitted effect of over 80% in size
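ATPase turnover read by TR-FRET ADP competition (Eu cryptate antibody/ADP-d2, 665/590 nm): 10uM ATP final, 25nM Mm-CPN final, 30 min 37degC after 10-min compound preincubation, pH 7.4 Tris/KCl/MgCl2/DTT buffer.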
* marks the source's active call; other numbers are inactive results; ? = inconclusive; / = no result shown; [ ] = another dose, or the depositor's remark. Unless noted, calls follow the shape of the dose curve; as a rule, active = well fitted curve in the direction sought with a large enough effect; inconclusive = small, poorly fitted or top-dose-only effect, or another doubt; inactive = no such curve, though single readings can be large; an effect the other way counts as inactive or inconclusive.

SMILES	TCR activator	TSHR antag	B2AR arrestin	CCT modulator	MmCpn inh
COc1cc(Br)cc(C=Nc2cccc(C(F)(F)F)c2)c1O	10.2%[46.1 µM]	0.6	-0.7%	-30.6*	0.6%
COC(=O)[C@@]12CCCCN1[C@H](c1ccc(-c3ccc(Cl)c(Cl)c3)cc1)[C@H]1C(=O)N(C)C(=O)[C@H]12	-4.2%	-3.8	0.2%	-4.0	-4.4%
COC(=O)[C@H](Cc1ccccc1)NC(=O)[C@@]1(C)C[C@@H]1[C@@H](NC(=O)OCc1ccccc1)c1ccccc1	-5.6%	-82.2*	-0.5%	1.9	0.1%
COc1ccc(CCNC(=O)c2ccc(N3CCCC3=O)cc2)cc1OC	-0.2%	3.9	0.2%	-31.8*	-1.4%
Cc1nc2ccccc2n1CC(=O)N/N=C\C=C\c1ccccc1	7.2%	-80.7*	0.0%	-0.2	-0.4%
N#CCC(=O)Nc1ccc(C(=O)OCC(=O)c2ccc3c(c2)OCCO3)cc1	1.7%	9.3	-0.4%	-0.9	?
COc1ccc(-c2csc(NC(=O)c3ccc(S(=O)(=O)N4CCc5ccccc5C4)cc3)n2)c(OC)c1	12.8%[46.1 µM]	8.9	-0.8%	0.2	50.1µM*
COc1cccc(-n2c([S-])c(C(=O)Nc3ccc(S(=O)(=O)N4CCOCC4)cc3)[n+]3cc(C(N)=O)ccc23)c1	-8.3%	0.1	-0.1%	-40.6*	-4.5%
NNC(=S)Nc1ccc(Cl)cc1	-33.7%	11.9	2.8%	-2.8	1.7%
O=C(c1cccnc1)N1CCc2ccccc2C1	/	3.3	-1.0%	0.1	56.2µM*
O=c1c2ccccc2c(C=NCCCN2CCOCC2)c(O)n1Cc1ccc2c(c1)OCO2	4.2%	8.3	0.1%	-37.9*	2.6%
Oc1ccc(NCc2cccs2)cc1	6.1%	4.4	12.6µM*	0.0	-1.5%
COc1ccc(CCNC(=O)c2cccc3c2C(=O)N(C2CCCCC2)C3)cc1OC	-2.1%	-78.0*	-1.0%	2.5	0.2%
Cc1ccc(-n2c(Cl)c(Cl)nc(Cl)c2=O)cc1	-0.7%[46.1 µM]	-95.3*	?	-1.5	-2.9%
N#C/C(=C\c1c(Oc2ccc(Cl)cc2)nc2ccccn2c1=O)C(=O)NC1CCS(=O)(=O)C1 (configuration not stated)	-21.1%	10.9	0.5%	0.9	-0.5%
COC(=O)C(=Nc1ccccc1)/C(C(=O)C(=O)N(C)c1ccccc1)=C(\O)c1ccccc1	1.2%	5.4	-0.7%	0.1	-0.1%
COc1ccc([C@H]2CN(CCc3ccccc3)C(=O)[C@@H]2CC(=O)Nc2ccccc2)cc1	/	/	/	-42.6*	/
O=C(Nc1ccccc1N1CCOCC1)c1ccccc1NS(=O)(=O)c1ccc(F)c(F)c1	2.3%	-23.0	-0.2%	-31.1*	0.6%
CC(C)(NC(=O)NC(CO)c1ccccc1)c1cccc(C(C)(C)NC(=O)NC(CO)c2ccccc2)c1 (configuration not stated)	2.7%	-2.2	6.51µM*	0.1	-1.1%
CC(CNC(=O)CCC(=O)N1CCOc2ccc(Cl)cc21)c1ccccc1 (configuration not stated)	-4.4%	2.8	0.3%	-66.0*	-4.3%
CCOC(=O)c1c(-c2ccccc2)nc2ccccn12	0.6%	-2.9	0.0%	2.6	-0.2%
COc1ccc(-c2csc(NC(=O)c3ccccc3NS(=O)(=O)c3ccc(F)c(F)c3)n2)cc1	-2.0%	-87.7*	-0.2%	0.5	2.9%
Cc1oc2c(c(C)cc3oc(=O)c(CC(=O)N[C@@H](C)C(=O)O)c(C)c32)c1C	-1.0%	-7.5	0.1%	-32.7*	-3.9%
Cc1ccc(C)c(N(C)C(=O)c2ccc3c(=O)n4c(nc3c2)CCCCC4)c1	4.1%	20.9	0.4%	-72.0*	0.6%
COc1cccc(NC(=O)Cc2nc(-c3ccccc3)sc2-c2ccc(C)cc2)c1	1.0%	4.3	-0.8%	1.6	39.8µM*
SMILES	TCR activator	TSHR antag	B2AR arrestin	CCT modulator	MmCpn inh
CCOC(=O)CN1N=C(/C=C/c2ccc(OCC)cc2)CCC1=O	-8.2%	-1.5	-0.1%	-8.1	0.1%
CCCCOCCCNC(=O)C[C@@H]1C[C@@]2(C(=O)OCC)CCC=C2N(Cc2ccco2)C1=O	/	/	/	0.2	/
O=C(NCCCNC(=O)c1c(F)cccc1F)c1c(F)cccc1F	-3.5%	-1.1	-0.4%	-77.7*	-10.7%
Cc1ccc(-c2nc3c(c(SCC(=O)N4CCOCC4)n2)Cc2c(CO)cnc(C)c2O3)cc1	-5.8%	-8.2	-0.1%	-0.9	-2.6%
CC(C)OC(=O)Nc1ccc(Oc2c(F)c(F)c(F)c(F)c2F)cc1	10.8%	-8.5	0.0%	-76.4*	-1.5%
COc1ccc(-c2nc3ccccc3o2)cc1NC(=O)CSc1ccc(Cl)cc1	-1.2%[46.1 µM]	-7.0	3.3%	-89.9*	0.8%
S=c1[nH]nc(COc2ccccc2)n1/N=C/C=C/c1ccccc1	2.4%[46.1 µM]	-13.7	0.0%	-86.6*	-0.1%
O=C(COC(=O)C1=COCCO1)NCc1ccc(Cl)cc1Cl	/	/	/	0.3	/
CCOC(=O)c1cnc(-n2nc(C)cc2C)nc1NC	-8.2%	-0.9	17.8µM*	-0.7	-2.3%
COc1ccccc1-c1sc2cc3c(cc2c1C#CC1(O)CCCCC1)OCO3	7.4%	-17.1	-1.3%	1.0	?
NC(=O)N/N=C/c1ccccc1OC(=O)c1cc2ccccc2oc1=O	-1.6%	-2.0	0.3%	-4.8	1.7%
CN(C)[C@H]1N(C(=O)c2ccc(Br)cc2)N=C2c3ccccc3S(=O)(=O)N21	-2.0%	-8.9	-0.1%	-3.9	-2.1%
O=C(CC(c1ccccc1)C1CCCCC1=O)c1ccco1 (configuration not stated)	-2.4%[46.1 µM]	3.6	0.5%	-0.5	-1.3%
Cc1cc(S(=O)(=O)NC2CCCCC2)ccc1OCC(=O)N1CCOCC1	/	2.2	-0.1%	-67.4*	-0.6%
NC(=O)Nc1cc(Cl)ccc1Cl	-1.5%	-8.0	-1.1%	-85.2*	1.4%
CC(=O)c1c(C)[nH]c(C(=O)OCC(=O)Nc2ccc(C)cc2[N+](=O)[O-])c1C	-2.7%[46.1 µM]	-25.4	1.7%	-1.8	1.0%
COc1ccccc1CNC(=O)CN1c2cccc3cccc(c23)S1(=O)=O	-7.4%	7.4	-2.6%	-1.5	-12.6%
COc1cccc(-c2cc(C(F)(F)F)n3ncc(C(=O)O)c3n2)c1	0.5%	-10.7	-0.3%	-3.6	-3.3%
Cc1occc1C(=O)N/N=C/c1cccnc1	0.0%	-11.1	-0.2%	1.4	-0.2%
Cc1ccc(S(=O)(=O)Oc2ccc(/C=C(/NC(=O)c3ccccc3)C(=O)Nc3ccccc3)cc2)cc1	-10.2%	-47.5	0.0%	-66.8*	3.1%
Cc1ccc(S(=O)(=O)Nc2ccccc2C(=O)Nc2nc(-c3ccc(F)cc3)cs2)cc1	4.3%[46.1 µM]	?	0.1%	0.7	-13.2%
Cc1ccc(C(=O)Nn2cnc3scc(-c4cccs4)c3c2=O)c(O)c1	-2.9%	-9.6	-0.9%	-46.9*	-0.2%
Nc1ccc2c(c1)C(=O)c1ccc(N)cc1-2	14.8%	/	/	-61.8*	/
